# From PubChem BioAssay
# Activity calls are given as the source filed them.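 How the source made its calls, unless noted: active means primary screen hit whose fluorescence ratio, in both repeats, exceeds the weak agonist control mean by 3 SD; inactive means the rest.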
# Test system: transient receptor potential cation channel C4 beta (TRPC4), mouse
# Assay: TRPC4 cation channel opening, second retest – cell-based, second round, Fluo4, HEK293 TRPC4beta/mu-opioid, 1 µM, confirmation (AID 2461;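 active means primary screen active and over 50% activation in each of two duplicate runs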;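 on activation: 0% = wells without test compound as baseline of integrated fluorescence ratio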)
# Settings: Fluo4 calcium fluorescence, at 1 µM; hits give high values
Structure (SMILES),activation,outcome
Cc1cccn2c(CNCCc3ccccn3)c(C(=O)N3CCOCC3)nc12,55% (active),–
COc1ccc(/C=N/NC(=O)C2COc3ccccc3O2)cc1OC (stereo not drawn),59% (active),–
CN(C)CCNC(=O)c1c(NC(=O)c2ccccc2)sc2c1CCCC2,–,inactive
Cc1ccccc1N1CC(O)(c2ccccc2)[N+]2=C1SCC2 (stereo not drawn),–,inactive
CC(C)Cc1ccc(CN2CCCC(NC(=O)CCn3cnnn3)C2)cc1 (stereo not drawn),–,inactive
CN1CCN(Cc2nc3c(c(=O)[nH]c(=O)n3C)n2Cc2c(F)cccc2Cl)CC1,80% (active),–
O=C(CC1C(=O)NCCN1Cc1cccc(Oc2ccccc2)c1)NCCc1ccccn1 (stereo not drawn),–,inactive
CN(C)CCCN(C(=O)c1ccc(Cl)s1)c1nc2cc3c(cc2s1)OCO3,–,inactive
Cc1cc(CSC(=N)N)c(CSC(=N)N)cc1C,67% (active),–
COC(=O)c1ccc(N2CCN(C)CC2)c(NC(=O)c2ccc(Br)o2)c1,–,inactive
CCc1cc(OCCN(C)C)ccc1Cl,–,inactive
C=CCn1c(/N=C/c2ccc(N(C)C)cc2)nc2ccccc21,–,inactive
CCC1CCCCN1S(=O)(=O)c1ccc(C(=O)N(CCCN(C)C)c2nc3cc4c(cc3s2)OCO4)cc1 (stereo not drawn),–,inactive
CCn1c(CN2CCN(Cc3ccc(C)cc3)C(CCO)C2)nc2ccccc21 (stereo not drawn),73% (active),–
O=C(NCc1ccccc1)C1=C[C@@H](C2CCCCC2)C[C@@H](OCc2ccc(CO)cc2)O1,–,inactive
CCN1CCCC1CNS(=O)(=O)c1c(C)cc(C)cc1C (stereo not drawn),–,inactive
CSc1ccc(C(=O)NCC(c2ccco2)N(C)C)cc1[N+](=O)[O-] (stereo not drawn),228% (active),–
Cc1ccc2nc(N(CCCN(C)C)C(=O)c3ccc(S(=O)(=O)N4CCc5ccccc5C4)cc3)sc2c1,75% (active),–
COc1ccccc1/C=C/CN1CCCC(CCC(=O)NCc2ccc(F)c(F)c2)C1 (stereo not drawn),79% (active),–
CC[C@@H](C)[C@H](CNC)NC[C@@H](Cc1cccc2ccccc12)NCCc1cccc(C(F)(F)F)c1,–,inactive

Structure (SMILES),activation,outcome
CC(C)C1CC(CCNCc2ccc(N(C)C)cc2)(c2ccccc2)CCO1 (stereo not drawn),–,inactive
Clc1cc(Cl)cc(C2=NC(Cc3ccccc3)CO2)c1 (stereo not drawn),–,inactive
O=C(NCCc1cnc[nH]1)c1ccc(-c2ccccc2)cc1,–,inactive
COCC1CCN(Cc2cn(-c3ccccc3F)nc2-c2cc(C)sc2C)CC1,–,inactive
Cc1cc(C)cc(NC(=S)N2CCN(c3ncc(C(F)(F)F)cc3Cl)CC2)c1,–,inactive
CC(C)C1CC(CCNCc2ccc3c(c2)OCO3)(c2ccccc2)CCO1 (stereo not drawn),–,inactive
Cc1ccc(CNC(=O)C2CCCN(Cc3cnn(-c4ccccc4)c3-n3cccc3)C2)cc1 (stereo not drawn),–,inactive
CN1CCN(c2ccc(NC(=O)COc3cccc4ccccc34)cc2)CC1,–,inactive
COc1ccc(CSCCN)cc1Cl,–,inactive
Cc1csc2c(N3CCN(C(=O)Nc4ccccc4)CC3)ncnc12,–,inactive
CCOC(=O)C1(Cc2ccccc2)CCN(Cc2cn[nH]c2-c2ccccc2)CC1,–,inactive
CCOc1ccccc1C1CC(c2ccc(Cl)cc2)Nc2nc(N)nn21 (stereo not drawn),–,inactive
O=C(c1sc2ccccc2c1Cl)N(Cc1ccccc1)C1CCS(=O)(=O)C1 (stereo not drawn),–,inactive
Cc1ccc(C)c(-n2cc(CNCCCn3cccn3)c(-c3ccccc3)n2)c1,129% (active),–
NC(=O)C1CCCN(CCc2ccccc2)C1 (stereo not drawn),133% (active),–
CCn1c(=O)c(C(=O)NNC(=O)c2ccccc2F)c(O)c2ccccc21,–,inactive
O=C(NCc1ccccc1)C1=C[C@H](c2ccccc2)C[C@H](OCc2ccc(CO)cc2)O1,–,inactive
O=C(CC1C(=O)NCCN1Cc1ccccc1C(F)(F)F)NCCc1ccccn1 (stereo not drawn),–,inactive
CCn1c(N2CCN(S(=O)(=O)CC)CC2)nc2ccccc21,–,inactive

# Test system: TRPC4 (transient receptor potential cation channel C4 beta), mouse
# Assay: potentiation of DAMGO EC20 TRPC4 response – cell-based, second round, Fluo-4, HEK293 TRPC4beta/mu-opioid, 1 µM, confirmation (AID 2554)
# Settings: DAMGO EC20, Fluo-4 calcium flux, at 1 µM; hits give high values
Structure (SMILES),outcome,potentiation
Cc1cccn2c(CNCCc3ccccn3)c(C(=O)N3CCOCC3)nc12,inactive,–
COc1ccc(/C=N/NC(=O)C2COc3ccccc3O2)cc1OC (stereo not drawn),inactive,–
CN(C)CCNC(=O)c1c(NC(=O)c2ccccc2)sc2c1CCCC2,inactive,–
Cc1ccccc1N1CC(O)(c2ccccc2)[N+]2=C1SCC2 (stereo not drawn),inactive,–
CC(C)Cc1ccc(CN2CCCC(NC(=O)CCn3cnnn3)C2)cc1 (stereo not drawn),inactive,–
CN1CCN(Cc2nc3c(c(=O)[nH]c(=O)n3C)n2Cc2c(F)cccc2Cl)CC1,–,11% (active)
O=C(CC1C(=O)NCCN1Cc1cccc(Oc2ccccc2)c1)NCCc1ccccn1 (stereo not drawn),inactive,–
CN(C)CCCN(C(=O)c1ccc(Cl)s1)c1nc2cc3c(cc2s1)OCO3,inactive,–
Cc1cc(CSC(=N)N)c(CSC(=N)N)cc1C,inactive,–
COC(=O)c1ccc(N2CCN(C)CC2)c(NC(=O)c2ccc(Br)o2)c1,inactive,–
CCc1cc(OCCN(C)C)ccc1Cl,–,47% (active)
C=CCn1c(/N=C/c2ccc(N(C)C)cc2)nc2ccccc21,inactive,–
CCC1CCCCN1S(=O)(=O)c1ccc(C(=O)N(CCCN(C)C)c2nc3cc4c(cc3s2)OCO4)cc1 (stereo not drawn),inactive,–
CCn1c(CN2CCN(Cc3ccc(C)cc3)C(CCO)C2)nc2ccccc21 (stereo not drawn),inactive,–
O=C(NCc1ccccc1)C1=C[C@@H](C2CCCCC2)C[C@@H](OCc2ccc(CO)cc2)O1,inactive,–
CCN1CCCC1CNS(=O)(=O)c1c(C)cc(C)cc1C (stereo not drawn),inactive,–
CSc1ccc(C(=O)NCC(c2ccco2)N(C)C)cc1[N+](=O)[O-] (stereo not drawn),inactive,–
Cc1ccc2nc(N(CCCN(C)C)C(=O)c3ccc(S(=O)(=O)N4CCc5ccccc5C4)cc3)sc2c1,inactive,–
COc1ccccc1/C=C/CN1CCCC(CCC(=O)NCc2ccc(F)c(F)c2)C1 (stereo not drawn),inactive,–
CC[C@@H](C)[C@H](CNC)NC[C@@H](Cc1cccc2ccccc12)NCCc1cccc(C(F)(F)F)c1,inactive,–

Structure (SMILES),outcome,potentiation
CC(C)C1CC(CCNCc2ccc(N(C)C)cc2)(c2ccccc2)CCO1 (stereo not drawn),inactive,–
Clc1cc(Cl)cc(C2=NC(Cc3ccccc3)CO2)c1 (stereo not drawn),inactive,–
O=C(NCCc1cnc[nH]1)c1ccc(-c2ccccc2)cc1,inactive,–
COCC1CCN(Cc2cn(-c3ccccc3F)nc2-c2cc(C)sc2C)CC1,inactive,–
Cc1cc(C)cc(NC(=S)N2CCN(c3ncc(C(F)(F)F)cc3Cl)CC2)c1,inactive,–
CC(C)C1CC(CCNCc2ccc3c(c2)OCO3)(c2ccccc2)CCO1 (stereo not drawn),inactive,–
Cc1ccc(CNC(=O)C2CCCN(Cc3cnn(-c4ccccc4)c3-n3cccc3)C2)cc1 (stereo not drawn),inactive,–
CN1CCN(c2ccc(NC(=O)COc3cccc4ccccc34)cc2)CC1,inactive,–
COc1ccc(CSCCN)cc1Cl,inactive,–
Cc1csc2c(N3CCN(C(=O)Nc4ccccc4)CC3)ncnc12,inactive,–
CCOC(=O)C1(Cc2ccccc2)CCN(Cc2cn[nH]c2-c2ccccc2)CC1,inactive,–
CCOc1ccccc1C1CC(c2ccc(Cl)cc2)Nc2nc(N)nn21 (stereo not drawn),inactive,–
O=C(c1sc2ccccc2c1Cl)N(Cc1ccccc1)C1CCS(=O)(=O)C1 (stereo not drawn),inactive,–
Cc1ccc(C)c(-n2cc(CNCCCn3cccn3)c(-c3ccccc3)n2)c1,inactive,–
NC(=O)C1CCCN(CCc2ccccc2)C1 (stereo not drawn),inactive,–
CCn1c(=O)c(C(=O)NNC(=O)c2ccccc2F)c(O)c2ccccc21,inactive,–
O=C(NCc1ccccc1)C1=C[C@H](c2ccccc2)C[C@H](OCc2ccc(CO)cc2)O1,inactive,–
O=C(CC1C(=O)NCCN1Cc1ccccc1C(F)(F)F)NCCc1ccccn1 (stereo not drawn),inactive,–
CCn1c(N2CCN(S(=O)(=O)CC)CC2)nc2ccccc21,inactive,–
